Laboratory results taken from the supplement of paper PMC6555819.

What was measured:
Experiment in all cases: PBM binding z-score (relative to random genomic background probes); higher = stronger binding; sequences stand for … in GC…GCGATTGACAGCGTAGAATGAAGG
[1] = tested on: PPARg:RXRa DBDmut IVT, anti-RXR (DBD mutation: RXRa K156A/R161A, NR concentration 270 nM, RXRa partner concentration 90 nM)
Method in brief: (§1)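 Binding z-scores were set against random background probes. The data came from custom Agilent 4×180K protein-binding microarrays carrying double-stranded probes with 34-nt variable regions, incubated 1 h with ligand-free nuclear receptor dimers. Partner-specific antibodies detected binding, and scanned fluorescence was regression-normalized.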

[2] = tested on: PPARg:RXRa IVT, anti-PPARg (NR concentration 270 nM, RXRa partner concentration 90 nM)
Method in brief: as §1

[3] = tested on: PPARg DBDmut:RXRa IVT, anti-PPARg (DBD mutation: PPARg1 K132A/R137A, NR concentration 270 nM, RXRa partner concentration 90 nM)
Method in brief: as §1

[4] = tested on: PPARg DBDmut IVT, anti-PPARg (DBD mutation: PPARg1 K132A/R137A, NR concentration 270 nM)
Method in brief: as §1

[5] = tested on: PPARg homodimer (NR concentration 180 nM)
Method in brief: as §1

[6] = tested on: PXR:RXRa (NR concentration 270 nM, RXRa partner concentration 90 nM)
Method in brief: as §1

[7] = tested on: PXR homodimer (NR concentration 270 nM)
Method in brief: as §1

[8] = tested on: RARa:RXR (NR concentration 270 nM, RXRa partner concentration 90 nM)
Method in brief: as §1

[9] = tested on: RARa homodimer (NR concentration 270 nM)
Method in brief: as §1

[10] = tested on: RARb:RXRa (NR concentration 270 nM, RXRa partner concentration 90 nM)
Method in brief: as §1

[11] = tested on: RARb homodimer (NR concentration 270 nM)
Method in brief: as §1

[12] = tested on: RARg:RXRa (NR concentration 270 nM, RXRa partner concentration 90 nM)
Method in brief: as §1

[13] = tested on: RARg homodimer (NR concentration 270 nM)
Method in brief: as §1

[14] = tested on: RXRa DBDmut IVT, anti-RXR (DBD mutation: RXRa K156A/R161A, NR concentration 90 nM)
Method in brief: as §1

[15] = tested on: RXRa homodimer (NR concentration 180 nM)
Method in brief: as §1

[16] = tested on: THRa:RXRa (NR concentration 90 nM, RXRa partner concentration 90 nM)
Method in brief: as §1

[17] = tested on: THRa homodimer (NR concentration 90 nM)
Method in brief: as §1

[18] = tested on: VDR homodimer (NR concentration 270 nM)
Method in brief: as §1

Sequence	PBM binding z-score [1]	PBM binding z-score [2]	PBM binding z-score [3]	PBM binding z-score [4]	PBM binding z-score [5]	PBM binding z-score [6]	PBM binding z-score [7]	PBM binding z-score [8]	PBM binding z-score [9]	PBM binding z-score [10]	PBM binding z-score [11]	PBM binding z-score [12]	PBM binding z-score [13]	PBM binding z-score [14]	PBM binding z-score [15]	PBM binding z-score [16]	PBM binding z-score [17]	PBM binding z-score [18]
CCAGATAGGTGAGAAGGTAACTCAGCCTCGATTA	2.53	1.72	-0.37	-0.16	1.05	0.0792	0.177	0.307	0.419	0.76	0.492	0.647	0.649	0.238	0.44	0.177	-0.0242	-0.157
CCTTACGGCTCACTGACAGGTTATAGCATTTGGA	0.701	-0.612	0.0543	-0.0527	0.157	0.158	0.192	0.669	0.331	0.0996	0.213	0.216	0.301	0.689	0.388	0.0321	0.195	-0.0205
GCTAGTAGTTGAAAGGGCAACCGAATGATTCTCG	0.195	1.26	-0.638	-0.335	1.55	0.658	-0.0187	1.47	-1.01	1.88	1.73	1.22	0.96	0.488	1.47	0.474	-0.735	-0.34
TCTATTAGTTGAGTAGGGCAACCGAAACAGCGGA	2.19	2.75	0.301	0.883	0.0171	-0.0938	-0.0884	0.248	-0.221	0.507	0.153	0.16	0.294	0.368	0.116	-0.257	-0.445	-0.411
CCTACTGGGCCATTCAGAGGTCATTTATCATATG	3.98	4.38	1.61	0.342	2.27	4.91	2.24	4.44	0.704	2.79	3.73	3.91	2.73	1.47	3.27	3.12	1.45	4.04
TGAATTAGGTTATAAGATCAGGGAACGTTGCAAA	5.05	4.53	1.08	1.15	1.14	-0.000172	0.301	-0.0809	1.34	0.576	-0.204	0.498	0.508	-0.196	0.503	0.533	0.0659	0.321
GCTGCTAGGTCAATTGATGGTCAGCTAAAGCTCG	4.15	3.1	-0.948	0.185	0.889	0.861	-0.942	1.75	-0.705	3.59	2.95	4.28	4.03	1.37	1.95	2.22	-0.157	-0.476
AGTCCAAGTTCATCTAGGTAACGTAAGATATGCT	0.673	2.16	1.06	0.824	1.01	3.95	5.64	1.67	0.0751	3.3	2.25	2.91	3.37	4.78	2.26	2.76	0.459	5.97
ATCTGTAGGTAAAGATAGTTCAGTGAATGCAAAT	1.63	1.5	0.849	0.832	0.977	1.03	0.786	0.946	0.896	0.675	0.933	0.435	0.657	-0.108	0.326	0.527	-0.0674	0.568
CCTACTGGGCCATTCAGCGGTCATTGATCATATG	4.3	3.25	0.0512	-0.76	0.303	-0.111	-0.0854	0.0105	0.0285	1.2	1.85	1.97	1.02	-0.0941	-0.0428	0.283	0.0718	0.166
CCTACTGGGCCAAAAAGGTCATTGACGCCGATAA	3.85	3.99	-0.855	-0.422	2.91	4.65	2.1	5.01	1.28	3.72	4.4	4.59	4.36	0.774	4.9	3.02	0.658	2.4
AGAACGAGGGCAATGAGGTGATAGCACGGGTGGC	3.36	3.33	0.776	0.448	0.588	1.06	0.905	0.818	0.144	2.13	1.58	1.49	1.52	1.37	1.04	2.46	0.988	1.57
CCTACTGGGCCCCGAAAGGTCATTGATTCAGTGA	0.503	2.11	-1.53	-0.961	2.6	4.66	1.26	5.15	1.3	3.6	4.21	4.35	3.23	-0.457	4.99	3.04	1.03	1.81
CAGACTAGGTCACCGGAAGGTCAAAGTCCGCATG	7.28	7.61	0.753	0.84	6.86	5.81	1.7	6.81	2.04	5.34	5.55	8.29	7.56	1.74	6.56	4.37	2.62	3.42
ATCTCTAGGTAACTAAGTTCAGTGAATGCCGAAC	2.67	2.89	1.24	1.19	1.29	2.49	2.44	1.25	0.922	1.37	1.92	1.03	0.956	1.16	0.699	1.67	0.66	2.04
